In the library only some 3.1% were active in any assay of this set; here they are far more common.
Vif-A3G inh – inhibitors of Vif-APOBEC3G interaction; Q9HC16; HeLa A3G-eYFP + Vif (tagged APOBEC3G with the HIV-1 protein that degrades it), YFP fluorescence, overnight; Potency, µM (top dose mostly 46.1 µM), for the others: at the top dose activity, negative = active, hits mostly inhibitors; 410,000 tested, 0.076% active; note: potency is the fitted concentration of half-maximal effect; % is set by controls: 0 for no effect and ±100 for the full control effect; nearly all actives have a fitted effect of over 60% in size
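Read-out is eYFP fluorescence (Ex 488/Em 500-530) from Vif-expressing HeLa A3G-eYFP cells; more signal means A3G escaped Vif-mediated degradation. Cells plated overnight, compound pinned in, incubated overnight at 37 deg C.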
VDR inhibitor – vitamin D3 receptor (human) inhibition | P11473 | VDR-SRC2-3 peptide fluorescence polarization, 2 h | Potency, µM, for the others: max response, negative = inhibition, actives largely listed as inhibitors | 400,000 tested, 0.93% active; note: potency is the fitted concentration of half-maximal effect; % is set by controls: 0 for no effect and ±100 for the full control effect
Target sequence (P11473 whole entry, looked up): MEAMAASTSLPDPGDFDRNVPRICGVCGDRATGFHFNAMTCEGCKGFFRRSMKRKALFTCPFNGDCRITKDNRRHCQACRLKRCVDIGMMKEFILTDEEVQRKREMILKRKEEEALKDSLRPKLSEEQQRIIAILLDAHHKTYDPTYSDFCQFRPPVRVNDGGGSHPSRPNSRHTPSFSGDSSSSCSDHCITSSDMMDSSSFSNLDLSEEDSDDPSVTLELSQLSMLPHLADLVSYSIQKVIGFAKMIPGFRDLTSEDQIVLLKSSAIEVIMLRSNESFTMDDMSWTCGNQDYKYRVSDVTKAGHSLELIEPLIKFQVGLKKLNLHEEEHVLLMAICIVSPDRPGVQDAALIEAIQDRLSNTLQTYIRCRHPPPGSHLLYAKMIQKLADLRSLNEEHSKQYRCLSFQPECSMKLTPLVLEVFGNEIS
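Reagent solutions, kept cold and dark, are dispensed first; compounds are then pinned in at 23 nl, plates briefly spun, and incubated 2 h at ambient temperature. Inhibition of VDR–SRC2-3 peptide binding is read by fluorescence polarization.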
PLK1 PBD inh – blocks phosphopeptide binding to human PLK1 polo-box domain | P53350 | Plk1 PBD binding of FITC phosphopeptide, fluorescence polarization | Potency, µM, inactives show max response, negative = inhibition, actives largely listed as inhibitors | 360,000 tested, 2.8% active; note: potency is the fitted concentration of half-maximal effect; series mostly up to about 57 µM; % is set by controls: 0 for no effect and ±100 for the full control effect; nearly all actives have a fitted effect of over 65% in size
TSHR antagonist – blocks TSH signaling through the human TSH receptor | TSHR-expressing cells, TSH-stimulated cAMP HTRF, 2 h; active compounds read low | 330,000 tested, 0.2% active | activity change, negative = inhibition, % at 11.5 µM | P16473 | AID 504810;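 active = activity change below a set negative limit, meaning inhibition stronger than a set level, cut at about -70% in these data; inconclusive = activity change between two set negative limits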; note: % is set by controls: 0 for no effect and ±100 for the full control effect
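Read-out is FRET at 665 nm (cryptate excitation 337 nm) from a cryptate-tagged anti-cAMP antibody, competed by cell cAMP against cAMP-d2. Compounds are tested on freshly harvested TSHR cells challenged with 4nM TSH (EC80) for 2 hours at 37 deg C.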
Vif-APOBEC3F blk – blocks the Vif interaction with APOBEC3F; Potency, µM (series often up to 46.1 µM), for inactives: top-dose activity, negative = active; HeLa A3F-eYFP + Vif (tagged APOBEC3F with the HIV-1 protein that degrades it), YFP fluorescence increase; 390,000 tested, 0.2% active; note: potency is the fitted concentration of half-maximal effect; % of control where 0% means no effect; nearly all actives have a fitted effect of over 65% in size
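HeLa cells stably expressing Vif plus C-terminally eYFP-tagged A3F were seeded, incubated overnight at 37 deg C, dosed with compound, incubated overnight again at 37 deg C. Yellow fluorescence (Ex 488/Em 500-530) reported blocked Vif-mediated A3F-eYFP degradation.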
Numbers without * were called inactive; ? = inconclusive; . = no result given; ! = a repeat was not active. Unless noted, calls come from the whole dose curve; as a rule, active = well fitted curve in the direction sought with a large enough effect; inconclusive = small, poorly fitted or top-dose-only effect, or another doubt; inactive = no such curve, though single readings can be large; an effect the other way counts as inactive or inconclusive.

SMILES	Vif-A3G inh	VDR inhibitor	PLK1 PBD inh	TSHR antagonist	Vif-APOBEC3F blk
COc1ccc(NC(=O)c2oc3ccc(S(=O)(=O)N4CCC5(CC4)OCCO5)cc3c2C)cc1Cl	3%	7%	.	.	-5%
CCOC(=O)C(=CNNc1ccccc1)C(=O)OCC	-1%	50µM*	?	0	7%
COc1cc(NCCCC(C)N)c2ncccc2c1 (stereo not drawn)	-9%	45µM*!	-19%	24	-3%
O=C1c2ccccc2-c2nnc(-c3ccccc3)cc21	3%	3%	-9%	1	-2%
COc1cc2nc(/C=C/c3cc(OC)c(OC)c(OC)c3)sc2cc1SC	?	-11%	6%	-3	0%
NC(=O)C1(N2CCCCC2)CCN(C(=S)Nc2ccc(S(N)(=O)=O)cc2)CC1	2%	-10%	11µM*	-2	-1%
Brc1ccc(-c2nc3ccccc3s2)s1	-6%	4%	-11%	1	-2%
CCOC(=O)N1C(C)CN(/[N+]([O-])=N/Oc2ccc([N+](=O)[O-])cc2[N+](=O)[O-])CC1C (stereo not drawn)	1%	-14%	.	.	.
Cc1ccccc1OCC(=O)OCc1cc(=O)n2nc(C3CC3)sc2n1	-2%	11%	.	.	-10%
CCOc1ccc(C(=O)CCN2CCCCC2)cc1	-4%	?	?	14	-4%
COc1ccc2c(c1)CCc1cn[nH]c1-2	0%	?	27µM*	4	3%
Cc1ccccc1-c1nccc(Nc2ccc(F)cc2)n1	.	-12%	.	.	.
O=S(=O)(c1ccc(F)cc1)N1CCN(S(=O)(=O)c2cc(F)ccc2F)CC1	1%	?	21µM*	1	2%
O=C(CSC1=NCCS1)c1ccc(Cl)cc1	-1%	79µM*	?	13	-6%
COc1cc(-c2nnc3sc(Cc4ccc(Cl)cc4)nn23)cc(OC)c1OC	-10%	?	24µM*	.	1%
O=C(O)COc1ccccc1/C=N/NC(=O)CNC(=O)c1ccc(F)cc1	1%	?	8.4µM*	8	1%
NN/C(=C\[N+](=O)[O-])Nc1ccc(Cl)cc1	-3%	-6%	12µM*	-14	3%
CS(=O)(=O)N(CC(=O)N1CCOCC1)c1cccc(F)c1	4%	-1%	-6%	-93*	0%
COc1cc(NC(=S)N2CCCC(CO)C2)cc(OC)c1 (stereo not drawn)	2%	7%	21µM*	0	11%
CC1(C)C(O)C=C[C@@]2(C)C1CC(=O)O[C@@]1(C)C3=CC(=O)OC(c4ccoc4)[C@]3(C)CCC21 (stereo partly drawn)	.	45µM*	.	.	.
O=C(c1ccccc1F)N1CCN(c2cccc(C(F)(F)F)c2)CC1	1%	-16%	5%	-3	-3%
O=C(CCc1nc2ccccc2s1)NC1CCOC1=O (stereo not drawn)	-3%	-16%	24µM*	8	2%
CCCOc1ccc(-c2nc(SCc3ccccc3)[nH]c(=O)c2C#N)cc1OC	4%	-15%	27µM*	-6	-2%
CCC1CCc2c(sc(NC(=O)CSc3nc(-c4ccco4)cc(C(F)(F)F)n3)c2C#N)C1 (stereo not drawn)	0%	-10%	24µM*	6	1%
COc1ccc(OC)c(CCNC(=O)CCc2nnc3ccc(N4CCCCC4)nn23)c1	-7%	-1%	2%	-16	-8%
SMILES	Vif-A3G inh	VDR inhibitor	PLK1 PBD inh	TSHR antagonist	Vif-APOBEC3F blk
CCOC(=O)C1(C)/C(=N/Nc2ccccc2)C(=O)C(=O)N1c1ccccc1 (stereo not drawn)	-5%	?	24µM*	10	.
COC(=O)CSc1nc2c(c(-c3ccco3)c1C#N)CCCC2	-2%	-12%	27µM*	?	-4%
COc1cccc(N2CCN(c3ccc4nnc(CCC(=O)N5CCC(C)CC5)n4n3)CC2)c1	-1%	-28%	24µM*	-18	3%
Cc1ccccc1CN1[C@H]2CCCC[C@@H]2OCCS1(=O)=O	-4%	.	.	.	.
Nc1ccccc1SCc1csc(-c2ccc(Cl)cc2)n1	-21%	?	9.5µM*	-12	-4%
CCOC(=O)c1c(-c2ccccc2)csc1NC(=O)c1cc(-c2ccc(F)cc2)on1	0%	?	.	.	2%
